# Experimental data taken from ChEMBL document CHEMBL1201862, “PubChem BioAssay data set” (2004).
# Hit rate of the full screen: of about 41,000 sequences, about 2,700 (6.6%) were called active. Cut-off read from the data, not from the text of the source: active = GI50 up to about 1.1 µM and inactive = higher. Only a sample is shown. Potency and affinity values are given separately.
# Test system: BT-549
row,Substance,GI50 [µM]
1,"[Bis(aminomethyl)tetramethylenesilane]dichloropaltinum(II), CHEMBL2146205",8.85
2,"[Bis(aminomethyl)pentamethylenesilane]tetrachloropaltinum(IV), CHEMBL2146204",5.71
3,"CISPLATIN, CHEMBL11359",3.73
4,"[Bis(aminomethyl)dimethylsilane]tetrachloroplatinum(IV), CHEMBL2146190",16.4
5,"[Bis(aminomethyl)tetramethylenesilane]tetrachloropaltinum(IV), CHEMBL2146189",4.99
6,"[Bis(aminomethyl)pentamethylenesilane]dichloropaltinum(II), CHEMBL2146202",16.6
